Experimental data: the OligoGym collection

biological target: NTM; experiment: pooled miR-30 sensor sort-seq; sequence = guide strand; conditions: shRNA
Note: reference of the scale not given here.

Row | Sequence | sensor-assay potency score (higher = more potent)
1 | TTTGTCATCCTTGTACCACTGG | 0.733
2 | TTGTCTGTCTGCACCGAGCAGG | -0.782
3 | AATCAGTCTTTTGTCATCCTTG | -0.561
4 | TTGCTCAGAAGGACCACGCGAG | -0.271
5 | TTCTTTCCTTCAATCAGTCTTT | -0.442
6 | TTGAAGAAGATGAGTTTTGAGA | -0.515
7 | TCTGTCTGCACCGAGCAGGTGT | -0.506
8 | TTGGCTTCTGAAATGTATGGTG | 0.211
9 | TTGCACAATGAGGTGGACCCTA | -0.498

biological target: NTRK2; experiment: as above; conditions: shRNA

Row | Sequence | sensor-assay potency score (higher = more potent)
10 | TTGCCTTTCACAGTGAATGGAA | 0.0334
11 | TTCACTGCCACCAAGATCTTGT | 0.258
12 | TTTAGTACAGATGTATTTGGAC | -0.241
13 | TTTATCAGTGACGTCTGTGGAA | -0.0514
14 | TATGAAACAAAACAAAACCTTT | -1.09
15 | TTGTTTGACAGCTGGTACCAGG | -0.771
16 | TTGATGTGCTGAACAAATGTGT | 0.264
17 | TTTCCTAGACAAACTCGTCAGT | -0.24
18 | TATTAGGAACCGGATCACCTGC | -1.01
19 | TATAGAACCACTGAAGCGCTGG | 0.358
20 | TTCAACATCATCTTCGTTGATG | -0.198
21 | TCGTTGATGATTTCTAACCTTT | -0.793
